{
  "source": "PubChem BioAssay AID504329",
  "about": "(Southern Research Specialized Biocontainment Screening …, 2011)",
  "note": "Hit rate of the full screen: of about 340,000 compounds, about 1,000 (0.29%) were called active. Not all results are given here. Results with a measured potency or affinity are listed apart. Values without a mark were called inactive. No stated cut-off is given here; in the data, inconclusive means inhibition above about 27% without an active follow-up result; inactive means below that.",
  "data": [
    {"test": "H1N1 influenza NS1A inhibitors, functional cell based assay (AID 504329)", "conditions": "percent inhibition, at 12.5 µM, hits give high values", "units": {"inhibition": "%"}, "values": [
      {"smiles": "Cc1cc2oc(=O)cc(COC(=O)Cn3cnnn3)c2cc1C(C)C", "inhibition": -1.41},
      {"smiles": "Cc1nc(SCC(=O)Nc2c(C)n(C)n(-c3ccccc3)c2=O)c2cnn(-c3ccccc3)c2n1", "inhibition": -4.59},
      {"smiles": "CCNc1nc(NCC)nc(N(C)n2cnnc2)n1", "inhibition": -22},
      {"smiles": "CC(C)Nc1nc(NC(C)C)nc(N(C)N)n1", "inhibition": 14.6},
      {"smiles": "COc1ccccc1C(=O)NNS(=O)(=O)c1ccc(F)cc1", "inhibition": -5.08},
      {"smiles": "CCc1ccc(NS(=O)(=O)c2c(C(=O)N3CCOCC3)c(C)n(C)c2C)cc1", "inhibition": 0.85},
      {"smiles": "CCOC(=O)C(C)Oc1ccccc1C1NC(=O)NC(C)=C1C(=O)Nc1ccc(C)c(C)c1", "note": "(stereo not given)", "inhibition": -6.31},
      {"smiles": "[O-][n+]1c2c(nn1-c1ccccc1)/C(=N/O)CCC2", "inhibition": -6.08},
      {"smiles": "CCOC(=O)Cc1nnc(NC(=O)COc2ccc(F)cc2)s1", "inhibition": 6.17},
      {"smiles": "O=C(Nc1nc(-c2ccco2)c(-c2ccco2)s1)c1c(F)cccc1Cl", "inhibition": -14.8},
      {"smiles": "CC1(C)OC(=O)C(=NNc2ccccc2[N+](=O)[O-])C(=O)O1", "inhibition": 3.07},
      {"smiles": "CC1=CC(=NNS(=O)(=O)c2ccc([N+](=O)[O-])cc2)CC(C)(C)C1", "inhibition": 4.39},
      {"smiles": "CC(=O)COc1cc(C)cc2oc(=O)c(C)c(C)c12", "inhibition": 11.6},
      {"smiles": "CCc1ccc2c(c1)C1(NN=C(c3ccc(C)cc3)S1)C(=O)N2", "note": "(stereo not given)", "inhibition": 22.9},
      {"smiles": "CCc1ccc2c(c1)C1(NN=C(c3cccc4ccccc34)S1)C(=O)N2", "note": "(stereo not given)", "inhibition": 11.6},
      {"smiles": "CCOc1ccccc1Nc1cc(C)nc2ccc(C)cc12", "inhibition": 6.09},
      {"smiles": "Cc1ccc(N2CC(NS(=O)(=O)c3cc(F)ccc3F)CC2=O)cc1C", "note": "(stereo not given)", "inhibition": 9.69},
      {"smiles": "Cc1cc2cc(CNS(=O)(=O)c3ccccc3)ccc2n1C", "inhibition": 17},
      {"smiles": "Cc1ccc(S(=O)(=O)NCc2csc(C)n2)cc1", "inhibition": -0.87},
      {"smiles": "CCS(=O)(=O)NCc1ccc2c(c1)cc(C)n2C", "inhibition": 10.3},
      {"smiles": "CCCS(=O)(=O)NCc1ccc2c(c1)cc(C)n2C", "inhibition": 7.25},
      {"smiles": "CC(=O)Nc1ccc(S(=O)(=O)NCc2ccc3c(c2)cc(C)n3C)cc1", "inhibition": 19.1},
      {"smiles": "Cc1nc(CNS(=O)(=O)c2ccc(Oc3ccccc3)cc2)cs1", "inhibition": -11.2},
      {"smiles": "Cc1cc(C)c(S(=O)(=O)NCc2ccc3c(c2)cc(C)n3C)c(C)c1", "inhibition": 21.8},
      {"smiles": "O=S(=O)(NCc1ccccc1)c1ccc2ccccc2c1", "inhibition": -9.3},
      {"smiles": "COc1ccccc1C(=O)NCC(=O)OCC(=O)c1ccc2c(c1)-c1ccccc1C2", "inhibition": 2.5},
      {"smiles": "CSc1ccccc1OCc1cc(C(=O)N2CCN(c3ncccn3)CC2)no1", "inhibition": -3.62},
      {"smiles": "O=C(c1ccccc1F)N1CCCc2ccccc21", "inhibition": -3.09},
      {"smiles": "CCOC(=O)CN(C(=O)CNC(=O)c1cccs1)C(C(=O)NC1CCCC1)c1ccncc1", "note": "(stereo not given)", "inhibition": -5},
      {"smiles": "CCC(C(=O)N/N=C/c1cccnc1)c1ccccc1", "note": "(stereo not given)", "inhibition": -5.44},
      {"smiles": "Cc1cc(C(=O)NC2CCCN(Cc3ccccc3F)C2)n[nH]1", "note": "(stereo not given)", "inhibition": -3.85},
      {"smiles": "C=CCNC(=S)Nc1ccccc1-c1nnc2n1CCCCC2", "inhibition": 9.65},
      {"smiles": "COC(=O)c1cc(C(=O)OCC(=O)NC2CCCCCCC2)cc([N+](=O)[O-])c1", "inhibition": -0.07},
      {"smiles": "Cc1ccc(CNC(=O)COc2ccc(C)nc2[N+](=O)[O-])cc1", "inhibition": -5.51},
      {"smiles": "CCCCC(=O)Nc1c2c(nn1-c1ccc(C)cc1)CS(=O)(=O)C2", "inhibition": -7.59},
      {"smiles": "COC(=O)c1c(C)cc(C)c2c1CC(C)(C)C2=O", "inhibition": 5.46},
      {"smiles": "O=C(Nc1nccs1)c1ccc(F)c(S(=O)(=O)N2CCOCC2)c1", "inhibition": -4.84},
      {"smiles": "Cc1ccc(S(=O)(=O)N2CCOCC2)cc1C(=O)Nc1nc(-c2ccccn2)cs1", "inhibition": 7.65},
      {"smiles": "Cc1ccc(C(=O)Nc2ccccn2)cc1S(=O)(=O)N1CCOCC1", "inhibition": -1.96},
      {"smiles": "COc1ccc(C(=O)Nc2nc(-c3ccccn3)cs2)cc1S(=O)(=O)N1CCOCC1", "inhibition": -8.69},
      {"smiles": "O=C(Nc1ccccc1)c1ccc(F)c(S(=O)(=O)N2CCOCC2)c1", "inhibition": 5.59},
      {"smiles": "Cc1ccc(S(=O)(=O)N2CCOCC2)cc1C(=O)Nc1nc(-c2cccnc2)cs1", "inhibition": -7.87},
      {"smiles": "CCC(NC(=O)COc1cc2c(c3oc(=O)c(C)c(C)c13)CCC(C)(C)O2)C(=O)O", "note": "(stereo not given)", "inhibition": -8.88},
      {"smiles": "CC(C)CCN1CC(=O)N2Cc3[nH]c4ccccc4c3C[C@H]2C1=O", "inhibition": 19.7},
      {"smiles": "Cc1c(CNC2CCCC(C)C2C)c(C(=O)O)c(C)n1Cc1ccccc1", "note": "(stereo not given)", "inhibition": -12.9},
      {"smiles": "CC(C)NC(=O)NC(=O)COC(=O)c1cc(S(=O)(=O)N2CCCCC2)ccc1N1CCOCC1", "inhibition": -4.42},
      {"smiles": "Cc1ccc(S(=O)(=O)N2CCCC2C(=O)OCc2ccccc2)cc1", "note": "(stereo not given)", "inhibition": 1.42},
      {"smiles": "COc1ccccc1NC(c1cccnc1)c1ccc2cccnc2c1O", "note": "(stereo not given)", "inhibition": 17.3},
      {"smiles": "Oc1ccccc1C(Nc1nccs1)c1ccc2cccnc2c1O", "note": "(stereo not given)", "inhibition": 21.5},
      {"smiles": "Oc1c(C(Nc2cccc(C(F)(F)F)c2)c2cccnc2)ccc2cccnc12", "note": "(stereo not given)", "inhibition": -1.29},
      {"smiles": "Cc1ccc2ccc(C(Nc3cccc(C(F)(F)F)c3)c3cccnc3)c(O)c2n1", "note": "(stereo not given)", "inhibition": 11.9},
      {"smiles": "Cc1ccnc(NC(c2ccccc2)c2ccc3cccnc3c2O)c1", "note": "(stereo not given)", "inhibition": 7.45},
      {"smiles": "Cc1cc(NC(c2ccc(Cl)cc2)c2ccc3cccnc3c2O)no1", "note": "(stereo not given)", "inhibition": -17.5},
      {"smiles": "COc1ccc(C(Nc2cc(C)ccn2)c2ccc3ccc(C)nc3c2O)cc1", "note": "(stereo not given)", "inhibition": 7.32},
      {"smiles": "Cc1ccc2ccc(C(Nc3ccccn3)c3ccccc3)c(O)c2n1", "note": "(stereo not given)", "inhibition": 32.6},
      {"smiles": "CC(C)CNC(=O)COc1cccc(C(=O)NCc2ccccc2)c1", "inhibition": -16.8},
      {"smiles": "O=C(CN1C(=O)c2cccc3cccc1c23)NCc1cccnc1", "inhibition": -7.77},
      {"smiles": "Cc1cc(S(=O)(=O)Nc2ccc(N3CCOCC3)cc2)ccc1Br", "inhibition": 9.89},
      {"smiles": "Cc1ccc(-n2nc3c(=O)n(CCCC(=O)NCc4cccc(F)c4)nc(C)c3c2C)cc1", "inhibition": 4.12},
      {"smiles": "Cc1c2cnn(CC(=O)NCCN3CCOCC3)c(=O)c2c(C)n1Cc1ccccc1", "inhibition": 7.12}
    ]}
  ]
}
